Where “and” joins values, the source holds several entries; their conditions need not be identical. Identical values can stand only once. The source holds several records for some structures; these can differ, active in one and inactive in another. Calls of active or inactive are those of the source. How the source made its calls: active means hit-call score of the fitted dose curve at least 0.9, where 1 is the maximum; inactive means score below 0.9.
What follows are compounds tested on CD40, CD40 (gene 958) (assay: BSK_LPS_CD40: BioMAP Diversity Plus: LPS Assay for CD40 Biomarker Activity (AID 2283076)). Conditions: primary human HUVEC with PBMC; actives raise or lower the signal.
Summary of the method: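 ELISA readout of CD40 in HUVEC/PBMC co-culture (BSK_LPS system), 24 h post-dosing; bidirectional curve fit, DMSO baseline; parallel SRB total-protein staining for cytotoxicity.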
`CC(C)(c1cc(Br)c(OCCO)c(Br)c1)c1cc(Br)c(OCCO)c(Br)c1` was tested, and the AC50 was 11.9 µM (active).
In the case of `O=C(c1ccc(O)cc1)c1ccc(O)cc1O`, the outcome is reported as “inactive”.
`CCCCC(CC)COCC1CO1` (centres undefined) was tested, and the outcome was “inactive”.
In the case of `O=c1c2ccccc2oc2ccccc12`, the outcome is reported as “inactive”.
In the case of `S=C(NC1CCCCC1)NC1CCCCC1`, the outcome is reported as “inactive”.
With `CCOC(=O)c1ccccc1C(=C1C=C(Br)C(=O)C(Br)=C1)c1cc(Br)c(O)c(Br)c1` the AC50 was 20.9 µM (active) and 17.5 µM (active).
For `CO[Si](OC)(OC)c1ccccc1`, the outcome was “inactive”.
For `CC(C)C(=O)C(C)C`, the outcome was “inactive”.
For `COc1ccc2nc(N)sc2c1`, the outcome was “inactive”.
For `c1ccc2c(c1)ccc1cc3c(ccc4ccccc43)cc12`, the outcome was “inactive”.
With `c1ccc2c(c1)ccc1ncccc12` the AC50 was 20 µM (active).
`C/C=C\C/C=C/CCCCCCCCOC(C)=O` was tested, and the AC50 was 20 µM (active).
In the case of `c1ccc(-c2ccccn2)nc1`, the outcome is reported as “inactive”.
With `CCO[Si](CCCN=C=O)(OCC)OCC` the outcome was “inactive”.

What follows are compounds tested on E-selectin (Homo sapiens) (UniProt P16581) (assay: BSK_LPS_Eselectin: BioMAP Diversity Plus: LPS Assay for Eselectin Biomarker Activity (AID 2283077)). Conditions: primary human HUVEC with PBMC; actives raise or lower the signal.
Sequence of E-selectin (Homo sapiens) (P16581 whole entry, looked up): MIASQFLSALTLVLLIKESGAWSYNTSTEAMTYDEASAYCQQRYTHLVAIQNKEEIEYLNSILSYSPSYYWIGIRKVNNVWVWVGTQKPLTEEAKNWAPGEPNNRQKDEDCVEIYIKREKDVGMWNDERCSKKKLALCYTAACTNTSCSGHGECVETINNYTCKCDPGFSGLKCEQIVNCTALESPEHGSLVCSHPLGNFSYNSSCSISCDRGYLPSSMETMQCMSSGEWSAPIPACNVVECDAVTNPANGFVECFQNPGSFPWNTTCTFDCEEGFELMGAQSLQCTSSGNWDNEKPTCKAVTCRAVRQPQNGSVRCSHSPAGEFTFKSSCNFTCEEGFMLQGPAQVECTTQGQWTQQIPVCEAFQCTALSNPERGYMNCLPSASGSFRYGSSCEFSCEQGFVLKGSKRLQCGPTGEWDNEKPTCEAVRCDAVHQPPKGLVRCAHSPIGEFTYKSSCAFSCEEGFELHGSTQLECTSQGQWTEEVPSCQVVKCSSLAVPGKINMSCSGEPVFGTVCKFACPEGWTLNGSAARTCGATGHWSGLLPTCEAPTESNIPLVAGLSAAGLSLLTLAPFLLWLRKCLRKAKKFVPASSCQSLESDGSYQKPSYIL
Summary of the method: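 ELISA readout of E-selectin, 24 h post-dose, HUVEC + PBMC co-culture (LPS system). Gain or loss of signal vs DMSO baseline, bidirectional fit.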
With `C=CC(=O)OCC(Br)CBr` (centres undefined) the AC50 was 20 µM (active).
For `O=C(Nc1ccccc1SSc1ccccc1NC(=O)c1ccccc1)c1ccccc1`, the outcome was “inactive”.
In the case of `CCOc1nc(F)cc2nc(S(=O)(=O)Nc3c(Cl)cccc3C(=O)OC)nn12`, the outcome is reported as “inactive”.
For `N#[N+]c1ccc2c(S(=O)(=O)[O-])cccc2c1O`, the outcome was “inactive”.
With `COCc1c(C(C)C)nc(C(C)C)c(/C=C/[C@@H](O)C[C@@H](O)CC(=O)O)c1-c1ccc(F)cc1` the outcome was “inactive”.
In the case of `CCCCC(CC)COC(=O)c1ccccc1O` (centres undefined), the outcome is reported as “inactive”.
With `O=C1CCCN1CCO` the outcome was “inactive”.
For `CC1OC1C1CCC2(C)OC2C1` (centres undefined), the outcome was “inactive”.
`CCO[Si](C)(OCC)OCC` was tested, and the outcome was “inactive”.
For `C=CCOCC(O)CCl` (centres undefined), the outcome was “inactive”.
In the case of `C#CC1(O)CC[C@H]2[C@@H]3CCC4=CCCC[C@@H]4[C@H]3CC[C@@]21C` (some centres undefined), the AC50 is reported as 30.3 µM (active).
`O=C(Cl)c1cc(C(=O)Cl)cc(C(=O)Cl)c1` was tested, and the AC50 was 31.2 µM (active).
`CCCCCCCCCCCCCCCC[N+](C)(C)CC` was tested, and the AC50 was 5.7 µM (active).
In the case of `CN1C(=O)N(C)C(O)C1O` (centres undefined), the outcome is reported as “inactive”.
For `CCCCNc1ccc(NCCCC)c2c1C(=O)c1ccccc1C2=O`, the outcome was “inactive”.
`C=C[Si](OC(C)=O)(OC(C)=O)OC(C)=O` was tested, and the outcome was “inactive”.
In the case of `Nc1ccc(N)c(Cl)c1`, the AC50 is reported as 13.9 µM (active) and the outcome is reported as “inactive”.
With `O=Nc1ccc(O)cc1` the outcome was “inactive”.
In the case of `C=CCOc1c(Br)cc(Br)cc1Br`, the outcome is reported as “inactive”.
With `CCCCCCCCc1ccc(Nc2ccc(CCCCCCCC)cc2)cc1` the outcome was “inactive”.
`CCCCC/C=C\C/C=C\CCCCCCCC(=O)OC` was tested, and the AC50 was 36.5 µM (active).
With `C=CC=CC=CCCCCC` the outcome was “inactive”.
For `CC(C)(c1cc(Br)c(OCCO)c(Br)c1)c1cc(Br)c(OCCO)c(Br)c1`, the outcome was “inactive”.
For `O=C(c1ccc(O)cc1)c1ccc(O)cc1O`, the outcome was “inactive”.
For `CCCCC(CC)COCC1CO1` (centres undefined), the outcome was “inactive”.
With `O=c1c2ccccc2oc2ccccc12` the outcome was “inactive”.
`S=C(NC1CCCCC1)NC1CCCCC1` was tested, and the outcome was “inactive”.
In the case of `CCOC(=O)c1ccccc1C(=C1C=C(Br)C(=O)C(Br)=C1)c1cc(Br)c(O)c(Br)c1`, the AC50 is reported as 21.2 µM (active) and 21.8 µM (active).
In the case of `CO[Si](OC)(OC)c1ccccc1`, the outcome is reported as “inactive”.
With `CC(C)C(=O)C(C)C` the outcome was “inactive”.
`COc1ccc2nc(N)sc2c1` was tested, and the outcome was “inactive”.
With `c1ccc2c(c1)ccc1cc3c(ccc4ccccc43)cc12` the outcome was “inactive”.
For `c1ccc2c(c1)ccc1ncccc12`, the outcome was “inactive”.
In the case of `C/C=C\C/C=C/CCCCCCCCOC(C)=O`, the AC50 is reported as 30.9 µM (active).
In the case of `c1ccc(-c2ccccn2)nc1`, the outcome is reported as “inactive”.
For `CCO[Si](CCCN=C=O)(OCC)OCC`, the outcome was “inactive”.

Each compound was assayed on Interleukin-8 (IL8), CXCL8 (gene 3576) (assay: BSK_LPS_IL8: BioMAP Diversity Plus: LPS Assay for Interleukin-8 (IL8) Biomarker Activity (AID 2283078)). Conditions: primary human HUVEC with PBMC; actives raise or lower the signal.
Summary of the method: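 HUVEC + PBMC co-culture, LPS-activated; test chemicals dosed, IL-8 read by ELISA at 24 h. Bidirectional curve fit vs DMSO baseline (gain or loss of signal).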
With `C=CC(=O)OCC(Br)CBr` (centres undefined) the AC50 was 12.5 µM (active).
For `O=C(Nc1ccccc1SSc1ccccc1NC(=O)c1ccccc1)c1ccccc1`, the AC50 was 5.19 µM (active).
For `CCOc1nc(F)cc2nc(S(=O)(=O)Nc3c(Cl)cccc3C(=O)OC)nn12`, the outcome was “inactive”.
`N#[N+]c1ccc2c(S(=O)(=O)[O-])cccc2c1O` was tested, and the outcome was “inactive”.
`COCc1c(C(C)C)nc(C(C)C)c(/C=C/[C@@H](O)C[C@@H](O)CC(=O)O)c1-c1ccc(F)cc1` was tested, and the outcome was “inactive”.
With `CCCCC(CC)COC(=O)c1ccccc1O` (centres undefined) the outcome was “inactive”.
With `O=C1CCCN1CCO` the outcome was “inactive”.
With `CC1OC1C1CCC2(C)OC2C1` (centres undefined) the outcome was “inactive”.
For `CCO[Si](C)(OCC)OCC`, the outcome was “inactive”.
`C=CCOCC(O)CCl` (centres undefined) was tested, and the outcome was “inactive”.
With `C#CC1(O)CC[C@H]2[C@@H]3CCC4=CCCC[C@@H]4[C@H]3CC[C@@]21C` (some centres undefined) the AC50 was 35 µM (active).
`O=C(Cl)c1cc(C(=O)Cl)cc(C(=O)Cl)c1` was tested, and the AC50 was 28.8 µM (active).
`CCCCCCCCCCCCCCCC[N+](C)(C)CC` was tested, and the AC50 was 8.09 µM (active).
With `CN1C(=O)N(C)C(O)C1O` (centres undefined) the outcome was “inactive”.
`CCCCNc1ccc(NCCCC)c2c1C(=O)c1ccccc1C2=O` was tested, and the outcome was “inactive”.
For `C=C[Si](OC(C)=O)(OC(C)=O)OC(C)=O`, the outcome was “inactive”.
`Nc1ccc(N)c(Cl)c1` was tested, and the AC50 was 7.92 µM (active) and the outcome was “inactive”.
In the case of `O=Nc1ccc(O)cc1`, the outcome is reported as “inactive”.
With `C=CCOc1c(Br)cc(Br)cc1Br` the outcome was “inactive”.
`CCCCCCCCc1ccc(Nc2ccc(CCCCCCCC)cc2)cc1` was tested, and the outcome was “inactive”.
`CCCCC/C=C\C/C=C\CCCCCCCC(=O)OC` was tested, and the AC50 was 29.5 µM (active).
For `C=CC=CC=CCCCCC`, the outcome was “inactive”.
In the case of `CC(C)(c1cc(Br)c(OCCO)c(Br)c1)c1cc(Br)c(OCCO)c(Br)c1`, the outcome is reported as “inactive”.
`O=C(c1ccc(O)cc1)c1ccc(O)cc1O` was tested, and the outcome was “inactive”.
In the case of `CCCCC(CC)COCC1CO1` (centres undefined), the outcome is reported as “inactive”.
For `O=c1c2ccccc2oc2ccccc12`, the outcome was “inactive”.
`S=C(NC1CCCCC1)NC1CCCCC1` was tested, and the outcome was “inactive”.
With `CCOC(=O)c1ccccc1C(=C1C=C(Br)C(=O)C(Br)=C1)c1cc(Br)c(O)c(Br)c1` the AC50 was 23 µM (active) and 22.9 µM (active).
`CO[Si](OC)(OC)c1ccccc1` was tested, and the outcome was “inactive”.
With `CC(C)C(=O)C(C)C` the outcome was “inactive”.
For `COc1ccc2nc(N)sc2c1`, the outcome was “inactive”.
With `c1ccc2c(c1)ccc1cc3c(ccc4ccccc43)cc12` the AC50 was 1.84 µM (active) and the outcome was “inactive”.
With `c1ccc2c(c1)ccc1ncccc12` the outcome was “inactive”.
In the case of `C/C=C\C/C=C/CCCCCCCCOC(C)=O`, the AC50 is reported as 34 µM (active).
`c1ccc(-c2ccccn2)nc1` was tested, and the outcome was “inactive”.
For `CCO[Si](CCCN=C=O)(OCC)OCC`, the outcome was “inactive”.
